In PubChem BioAssay AID778 (Sanford-Burnham Center for Chemical Genomics, 2007):
The campaign covered roughly 96,000 compounds. About 20,000 (21%) were called active. These entries were drawn from the full list. Unmarked numbers belong to inactive results.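 How the source made its calls: active means CYP2C19 inhibition above a set limit at 5 µM in the primary screen (cut at about 50% in these data); inactive means the rest.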

These compounds were tested against Cytochrome P450 2C19 (Homo sapiens) (UniProt P33261) (assay: blockers of cytochrome P450 2C19 activity – biochemical, luminescence, ADME assay, primary screen (AID 778;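 further: plate controls were negative control wells for no effect and 2.5 mM tranylcypromine positive control for full effect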)). Settings: CYP2C19 Supersomes, luciferin-H EGE luminescence, 30 min; at 5 µM; hits give high values.
Chain of Cytochrome P450 2C19 (Homo sapiens) (P33261 whole entry, looked up): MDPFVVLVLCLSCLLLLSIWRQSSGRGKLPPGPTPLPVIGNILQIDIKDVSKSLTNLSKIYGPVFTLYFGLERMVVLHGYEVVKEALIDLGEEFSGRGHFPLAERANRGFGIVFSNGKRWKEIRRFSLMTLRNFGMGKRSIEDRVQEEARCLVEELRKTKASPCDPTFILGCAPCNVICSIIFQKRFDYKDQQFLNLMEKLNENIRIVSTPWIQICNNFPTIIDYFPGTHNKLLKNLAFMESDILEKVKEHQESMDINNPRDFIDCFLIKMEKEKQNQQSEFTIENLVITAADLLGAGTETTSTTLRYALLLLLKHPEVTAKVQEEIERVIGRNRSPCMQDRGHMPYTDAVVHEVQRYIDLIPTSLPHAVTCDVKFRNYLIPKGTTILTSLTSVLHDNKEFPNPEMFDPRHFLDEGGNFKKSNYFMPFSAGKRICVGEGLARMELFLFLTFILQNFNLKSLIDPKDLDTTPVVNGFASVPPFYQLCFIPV

SMILES	inhibition
O=C(NCCCCCCNC(=O)NCc1ccco1)NCc1ccco1	-12.7%
Cn1c(=N)n(CC(O)c2ccccc2)c2ccccc21 (stereo unspecified)	-12.3%
CCN(CC)c1ccc2cc(C(=O)O)c(=O)oc2c1	-13.2%
CC(=O)Oc1cccc(N2C(=O)CC(Nc3ccc(N4CCOCC4)cc3)C2=O)c1 (stereo unspecified)	18.5%
N/C(Cc1ccc([N+](=O)[O-])cc1)=N\OC(=O)COc1ccc2ccccc2c1	4.3%
COc1ccccc1Nc1ncnc2c1oc1ccccc12	30.1%
CCn1c(CSc2ncccn2)nnc1SCC(=O)N1c2ccccc2CC1C (stereo unspecified)	18.8%
O=c1cc(CO)oc(CN2CCC(Cc3ccccc3)CC2)c1O	15.2%
CC1CCCCN1S(=O)(=O)c1ccc(C(=O)Nc2nnc(-c3cccs3)o2)cc1 (stereo unspecified)	10.3%
O=C(CCCC(=O)N(CC(=O)NC1CCCC1)Cc1ccccc1Cl)Nc1ccccn1	77.5% (active)
CCOC(=O)c1sc(C)c2c1NC(C)(c1cccc3ccccc13)NC2=O (stereo unspecified)	82% (active)
CCOC(=O)c1nc(C)n(-c2ccc(Cl)cc2Cl)n1	16.5%
COCn1c(COc2ccccc2)nc2ccccc21	51.4% (active)
COc1ccc(-c2nnc(SCC(=O)c3ccco3)n2-c2ccccc2)cc1	-13.8%
CCc1cc(Br)ccc1NC(=O)C1CCCO1 (stereo unspecified)	30.5%
COc1ccc(C(=O)CSc2n[nH]c(N)n2)cc1	4.5%
Cc1ccccc1OC/C(O)=C(\C#N)c1nc2ccccc2[nH]1	38.3%
Nc1ccc(SCCN2C(=O)c3ccccc3C2=O)cc1	94.6% (active)

SMILES	inhibition
Cc1cc(NS(=O)(=O)c2ccccc2)no1	-16.4%
CCCN1Cc2cccc(C(=O)Nc3ccc(S(=O)(=O)N4CCCCCC4)cc3)c2C1=O	18.8%
COc1ccc2ccccc2c1CNCc1ccccn1	15.9%
O=C(Nc1nnc(SCc2ccccc2)s1)c1ccco1	2.5%
Cc1cccc(C(=O)Nc2ccc(CC(=O)O)cc2)c1	-0.6%
COCCn1nnnc1CN1CCC(NC(=O)Nc2cccc(OC)c2)CC1	-0.3%
CC(C)C1C2=C(CC(C)(C)CC2=O)ON1c1ccccc1 (stereo unspecified)	34.7%
Cc1cc(C)cc(N(CC(=O)NCC2CCCO2)S(=O)(=O)c2c(C)noc2C)c1 (stereo unspecified)	82.9% (active)
CCCOP(=O)(c1ccc(N(C)C)cc1)C(O)c1cc(OC)c(OC)c(OC)c1 (stereo unspecified)	16.9%
O=C(c1cccc(N2CCCC2=O)c1)N1CCOCC1	-8.7%
Cc1nn(-c2ccccc2)c2[nH]c(C(F)(F)F)cc(=O)c12	-2.2%
COC(=O)c1cc(OC)c(OC)cc1NC(=O)C1CCCO1 (stereo unspecified)	23.5%
N/C(=N\OC(=O)Nc1ccc(Cl)c(Cl)c1)c1ncc(C(F)(F)F)cc1Cl	-13.4%
Cc1ccc(N(Cc2ccc(C(=O)Nc3ccccc3C(=O)NCc3ccco3)cc2)S(C)(=O)=O)cc1C	87.7% (active)
CCN(CC)C(=O)CSc1nnc(-c2ccc(S(=O)(=O)NCc3ccccc3Cl)cc2)o1	65.4% (active)
S=C1SCN(CCN2CCOCC2)CN1Cc1ccccc1	25.3%
COCc1nc2ccccc2n1Cc1ccccc1Br	55.6% (active)
CCCn1c(=O)c2ccccc2n2c(SCC(=O)/C(C#N)=C(\C)N)nnc12	4.2%
